# Results filed as inconclusive are left out. Active and inactive are the calls of the source. The call rests on the fitted dose curve; in most records, active means well fitted inhibition curve with a large enough effect; inconclusive means small, poorly fitted or top-dose-only effect; inactive means no such curve, though single readings can be large or run the other way.
# System: zebrafish ABCB5 (Abcb5) multidrug transporter
# Test: qHTS for characterization and localization of zebrafish homologs of the human ABCB1 multidrug transporter: ABCB5 transfected cells
# Settings: CellTiter-Glo luminescence viability, 72 h
# Excerpt: The zebrafish has emerged as a potential model to study the blood-brain barrier (BBB) given its similarities with mammalian systems. However, little information has been available with regard to homologous ATP-binding cassette transporters expressed at the zebrafish BBB. Two transporters that are highly expressed at the human BBB are P-glycoprotein (P-gp, encoded by the ABCB1 gene) and ABCG2 (encoded by the ABCG2 gene). In this study, we focus on characterization of P-gp homologs in the zebrafish, which has two genes that are homologous to human ABCB1 - abcb4 and abcb5. We generated stably-transfected cell lines to determine their substrate specificities. […] Zebrafish abcb4 also colocalized with claudin 5 expression in brain endothelial cells.
# A high-throughput screen was performed as previously described on empty vector transfected cells, P-gp-overexpressing MDR-19 cells and cells transfected with full-length zebrafish abcb4 (ZF Abcb4) or abcb5 (ZF Abcb5). Briefly, cells were plated into 1536-well plates at a density of 500 cells/well in 5 uL media. […] CellTiter-Glo reagent (Promega) was dispensed into the wells, incubated for 5 min and luminescence was read on a ViewLux instrument (Perkin-Elmer). […]
row,Compound,Potency
1,C=CCON=C(C[C@H]1O[C@@H]2O[C@]3(C)CC[C@@H]4[C@H](C)CC[C@@H]([C@H]1C)[C@@]24OO3)[C@H]1O[C@@H]2O[C@]3(C)CC[C@H]4[C@H](C)CC[C@@H]([C@@H]1C)[C@@]24OO3,0.526 µM (active)
2,C[C@@H]1[C@@H](CC(C[C@H]2O[C@@H]3O[C@]4(C)CC[C@@H]5[C@H](C)CC[C@@H]([C@H]2C)[C@@]35OO4)C[S+](=O)([O-])c2ccc(COC(=O)N(C)C)cc2)O[C@@H]2O[C@]3(C)CC[C@H]4[C@H](C)CC[C@@H]1[C@@]24OO3 (some centres not stated),0.59 µM (active)

# Source: PubChem BioAssay AID1508633 (National Center for Advancing Translational Sciences (NCATS), 2021)
